High-throughput results from PubChem BioAssay.
PostGolgi ctrl: growth inhibition of yeast control strain, primary screen, counter-screen for post-Golgi transport modulator project | AID 738, 2007 | efflux-deficient yeast background strain, growth absorbance A615, 16 h | hit rate 5% among 98,000 | inhibition, % at 10 µM
CYP2C9 inhib: blockers of cytochrome P450 2C9 activity – biochemical, luminescence, ADME assay, primary screen | P11712 | CYP2C9 Supersomes, luciferin-H conversion | inhibition, % at 5 µM | hit rate 20% among 96,000;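 active means blocking of liver enzyme CYP2C9 beyond about 50% at 5 µM, limit read from the data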
CYP2C19 act: human CYP2C19 activators, primary screen, biochemical, luminescence | Cytochrome P450 2C19 (Homo sapiens), P33261 | 96,000 tested, under 10 active | activation factor at 5 µM | recombinant CYP2C19, luciferin-H EGE luminescence; stronger effect = higher value; 0 = fully inhibited enzyme, 1 = untreated enzyme;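 active means activation factor of at least 2 at 5 µM in the primary screen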;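 further: 0 = wells with 2.5 mM tranylcypromine and 1 = vehicle-only wells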
Target sequence (P33261 whole entry, looked up): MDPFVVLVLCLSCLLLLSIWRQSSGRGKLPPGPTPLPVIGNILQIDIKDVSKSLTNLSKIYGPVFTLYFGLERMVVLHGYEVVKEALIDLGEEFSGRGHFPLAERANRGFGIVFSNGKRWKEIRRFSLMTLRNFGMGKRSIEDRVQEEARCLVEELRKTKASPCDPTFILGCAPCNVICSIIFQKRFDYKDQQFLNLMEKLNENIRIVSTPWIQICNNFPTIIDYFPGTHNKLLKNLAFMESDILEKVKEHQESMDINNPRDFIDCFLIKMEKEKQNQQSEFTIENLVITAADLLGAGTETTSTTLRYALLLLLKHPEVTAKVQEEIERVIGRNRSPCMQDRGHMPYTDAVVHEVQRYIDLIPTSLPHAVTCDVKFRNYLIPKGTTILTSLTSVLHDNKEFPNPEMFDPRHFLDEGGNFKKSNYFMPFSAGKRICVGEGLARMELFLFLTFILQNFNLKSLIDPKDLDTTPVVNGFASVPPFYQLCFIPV
PostGolgi yeast: phenotypic screen on post-Golgi transport, primary screen | post-Golgi transport phenotypic cell assay | inhibition, % at 10 µM | hit rate 0.9% among 98,000 | AID 739, 2007;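 further: yeast cells grown in 1536-well plates; yeast grown about 18 h at 30C before absorbance read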
CYP2C19 inh: blockers of cytochrome P450 2C19 activity – biochemical, luminescence, ADME assay, primary screen; hit rate 21% among 96,000; CYP2C19 Supersomes, luciferin-H EGE luminescence, 30 min; inhibition, % at 5 µM; AID 778, 2007; P33261;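 active means CYP2C19 inhibition above a set limit at 5 µM in the primary screen, cut at about 50% in these data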;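 further: plate controls were negative control wells for no effect and 2.5 mM tranylcypromine positive control for full effect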
CYP2C9 activ: human CYP2C9 activators, primary screen, biochemical, luminescence. recombinant CYP2C9, luciferin-H conversion; stronger effect = higher value; factor 1 = untreated enzyme, 0 = blocked. Cytochrome P450 2C9 (Homo sapiens), P11712. hit rate 1.4% among 96,000. activation factor at 5 µM. AID 1024, 2008;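 active means activation factor of 2 or more for CYP2C9 at a 5 µM dose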;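 further: 0 = sulfaphenazole-blocked wells and 1 = vehicle-only wells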
* = called active by the depositor. Shown are actives, neighbours in structure and some others; about 32% of the full set was active somewhere. Unless noted, no stated cut-off is given here; in the data, active means inhibition above about 30%; inactive means the rest.

O=C(Nc1ncnc2c1ncn2C1OC(COC(=O)c2ccccc2)C(F)C1O)c1ccccc1 (centres undefined) was read as PostGolgi ctrl 2, CYP2C9 inhib 86*, CYP2C19 act 0.2, PostGolgi yeast -1, CYP2C19 inh 80* and CYP2C9 activ 0.1.
For CCCn1c(=O)[nH]c2ccccc21 the results were PostGolgi ctrl -3, CYP2C9 inhib -33, CYP2C19 act 1.1, PostGolgi yeast -5, CYP2C19 inh -6 and CYP2C9 activ 1.3.
`CCOc1cc(C(=O)O/N=C(\N)c2ccc([N+](=O)[O-])cc2)cc(OCC)c1OCC` gave PostGolgi ctrl 13, CYP2C9 inhib 20, CYP2C19 act 0.9, PostGolgi yeast -1, CYP2C19 inh 5 and CYP2C9 activ 0.8.
Screening CCN(CC)C(=O)N1CCC(NC(=O)c2ccc(C(C)(C)C)cc2)CC1 returned PostGolgi ctrl 5, CYP2C9 inhib -26, CYP2C19 act 1, PostGolgi yeast -5, CYP2C19 inh -2 and CYP2C9 activ 1.3.
C/C(=N\N=C\c1ccccc1)c1nnn(-c2nonc2N)c1C was read as PostGolgi ctrl -7, CYP2C9 inhib 39, CYP2C19 act 0.7, PostGolgi yeast -6, CYP2C19 inh 25 and CYP2C9 activ 0.6.
Screening C#CCOc1ccc(Br)cc1/C=N/O returned PostGolgi ctrl 9, CYP2C9 inhib 66*, CYP2C19 act 0.4, PostGolgi yeast 5, CYP2C19 inh 64* and CYP2C9 activ 0.3.
Screening Cc1ccc(/C=N/NC(=O)c2csc3c2CCCC3)cc1 returned PostGolgi ctrl 32*, CYP2C9 inhib -41, CYP2C19 act 0.9, PostGolgi yeast -8, CYP2C19 inh 7 and CYP2C9 activ 1.4.
COc1ccc(Nc2nnc(C)c(=O)[nH]2)cc1 was read as PostGolgi ctrl 4, CYP2C9 inhib 7, CYP2C19 act 0.9, PostGolgi yeast -3, CYP2C19 inh 11 and CYP2C9 activ 0.9.
For Cc1ccc(S(=O)(=O)Nc2ccc(NC(=O)CN3CCCCC3)cc2)cc1 the results were PostGolgi ctrl 11, CYP2C9 inhib 72*, CYP2C19 act 1, PostGolgi yeast -5, CYP2C19 inh 3 and CYP2C9 activ 0.3.
For CCCn1c(NC(=O)C2COc3ccccc3O2)nc2ccccc21 (centres undefined) the results were PostGolgi ctrl 11, CYP2C9 inhib -5, CYP2C19 act 0.9, PostGolgi yeast -1, CYP2C19 inh 7 and CYP2C9 activ 1.
`COc1ccc(NC(=S)NC(NC(=O)c2ccccc2Cl)C(Cl)(Cl)Cl)c([N+](=O)[O-])c1` (centres undefined) gave PostGolgi ctrl 16, CYP2C9 inhib 74*, CYP2C19 act 0.8, PostGolgi yeast 3, CYP2C19 inh 24 and CYP2C9 activ 0.3.
For NC(=O)SCC(=O)Nc1ccc(Cl)c(Cl)c1 the results were PostGolgi ctrl 16, CYP2C9 inhib 74*, CYP2C19 act 0.5, PostGolgi yeast -6, CYP2C19 inh 46 and CYP2C9 activ 0.3.
Screening COc1cccc(-c2cc3c(-n4cccc4)ncnc3o2)c1 returned PostGolgi ctrl 14, CYP2C9 inhib 9, CYP2C19 act 1, PostGolgi yeast -9, CYP2C19 inh 4 and CYP2C9 activ 0.9.
S=c1[nH]nc(COc2ccc(Cl)cc2)o1 was read as PostGolgi ctrl 5, CYP2C9 inhib 14, CYP2C19 act 1.1, PostGolgi yeast 7, CYP2C19 inh -11 and CYP2C9 activ 0.9.
Screening Cc1ccc(-c2nn(C)c(=O)c3ccccc23)cc1CN1CCOCC1 returned PostGolgi ctrl 26, CYP2C9 inhib 28, CYP2C19 act 0.9, PostGolgi yeast -2, CYP2C19 inh 14 and CYP2C9 activ 0.7.
`CCC(C)NCCOCCOc1ccc(F)cc1` (centres undefined) gave PostGolgi ctrl -4, CYP2C9 inhib 1, CYP2C19 act 1.1, PostGolgi yeast 9, CYP2C19 inh -15 and CYP2C9 activ 1.
`COC(=O)C(NNc1ccccc1)(NC(=O)c1cccc(F)c1)C(F)(F)F` (centres undefined) gave PostGolgi ctrl -7, CYP2C9 inhib 84*, CYP2C19 act 0.2, PostGolgi yeast -3, CYP2C19 inh 83* and CYP2C9 activ 0.2.
O=C(Nc1nnc(-c2ccc3c(c2)CCCC3)o1)c1ccccc1 was read as PostGolgi ctrl 11, CYP2C9 inhib 31, CYP2C19 act 1, PostGolgi yeast 100*, CYP2C19 inh 3 and CYP2C9 activ 0.7.
For CCCN(N=Nc1cccc([N+](=O)[O-])c1)c1cccc([N+](=O)[O-])c1 the results were PostGolgi ctrl 10, CYP2C9 inhib 74*, CYP2C19 act 0.9, PostGolgi yeast -10, CYP2C19 inh 11 and CYP2C9 activ 0.3.
`CCC(c1nnnn1Cc1ccco1)N(Cc1cc2cc(C)cc(C)c2[nH]c1=O)CC1CCCO1` (centres undefined) gave PostGolgi ctrl 7, CYP2C9 inhib 79*, CYP2C19 act 0.3, PostGolgi yeast 12, CYP2C19 inh 74* and CYP2C9 activ 0.2.
`CCOC(=O)c1[nH]c(C)c(C(=O)c2cc(F)ccc2F)c1C` gave PostGolgi ctrl 15, CYP2C9 inhib 93*, CYP2C19 act 0.1, PostGolgi yeast 10, CYP2C19 inh 95* and CYP2C9 activ 0.1.
COC(=O)c1c(-c2ccc(F)cc2)csc1NC(=O)c1ccco1 was read as PostGolgi ctrl 7, CYP2C9 inhib 64*, CYP2C19 act 0.8, PostGolgi yeast 10, CYP2C19 inh 17 and CYP2C9 activ 0.4.
`O=C(O)c1ccc(OC2CSC2)cc1` gave PostGolgi ctrl 18, CYP2C9 inhib 8, CYP2C19 act 1, PostGolgi yeast -20, CYP2C19 inh 2 and CYP2C9 activ 0.9.
CCCOc1ccc(/C(O)=C2/C(=O)C(=O)N(c3cc(C)on3)C2c2ccc(C(=O)OC)cc2)cc1 (centres undefined) was read as PostGolgi ctrl 22, CYP2C9 inhib -10, CYP2C19 act 1, PostGolgi yeast 16, CYP2C19 inh 0 and CYP2C9 activ 1.1.
`O=C1C(Cl)=C(N2CCN(Cc3ccccc3)CC2)C(=O)N1Cc1ccccc1` gave PostGolgi ctrl 8, CYP2C9 inhib 55*, CYP2C19 act 0.8, PostGolgi yeast -2, CYP2C19 inh 15 and CYP2C9 activ 0.5.
`COc1ccc(-c2nc(C#N)c(NCC3CCCO3)o2)cc1OC` (centres undefined) gave PostGolgi ctrl 6, CYP2C9 inhib 71*, CYP2C19 act 0.3, PostGolgi yeast 14, CYP2C19 inh 67* and CYP2C9 activ 0.3.
Cc1ccc2[nH]c(=O)c(CN(CCN3CCOCC3)C(=O)Nc3ccccc3F)cc2c1 was read as PostGolgi ctrl 46* and PostGolgi yeast 0.
Screening CCCN(CCC)c1nc(NC2CCN(C(=O)OCC)CC2)nc(OC)n1 returned PostGolgi ctrl 18, CYP2C9 inhib 49, CYP2C19 act 0.7, PostGolgi yeast 4, CYP2C19 inh 31 and CYP2C9 activ 0.5.
